We go through seven compounds from ChEMBL document CHEMBL1961873, “Compounds: GSK PKIS; Assays: Nanosyn kinase panel” (2012).

Usually inhibition stands for the drop in the measured response relative to a control, in per cent.

Test [1] has as its target Dual specificity protein kinase CLK3 (Homo sapiens) (UniProt P49761). As to conditions: at 1 µM.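 Further: each value is the mean inhibition of CLK3.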
The target in test [2] is Dual specificity tyrosine-phosphorylation-regulated kinase 1A (Homo sapiens) (UniProt Q13627). As to conditions: at 0.1 µM.
Test [3] has the same target. As to conditions: at 1 µM.
The target in test [4] is Dual specificity tyrosine-phosphorylation-regulated kinase 1B (Homo sapiens) (UniProt Q9Y463). The following applies: at 0.1 µM.
The target is the same in test [5]. As to conditions: at 1 µM.
Test [6] concerns the target T1, Dual specificity tyrosine-phosphorylation-regulated kinase 2 (Homo sapiens) (UniProt Q92630).
T1 sequence (whole entry): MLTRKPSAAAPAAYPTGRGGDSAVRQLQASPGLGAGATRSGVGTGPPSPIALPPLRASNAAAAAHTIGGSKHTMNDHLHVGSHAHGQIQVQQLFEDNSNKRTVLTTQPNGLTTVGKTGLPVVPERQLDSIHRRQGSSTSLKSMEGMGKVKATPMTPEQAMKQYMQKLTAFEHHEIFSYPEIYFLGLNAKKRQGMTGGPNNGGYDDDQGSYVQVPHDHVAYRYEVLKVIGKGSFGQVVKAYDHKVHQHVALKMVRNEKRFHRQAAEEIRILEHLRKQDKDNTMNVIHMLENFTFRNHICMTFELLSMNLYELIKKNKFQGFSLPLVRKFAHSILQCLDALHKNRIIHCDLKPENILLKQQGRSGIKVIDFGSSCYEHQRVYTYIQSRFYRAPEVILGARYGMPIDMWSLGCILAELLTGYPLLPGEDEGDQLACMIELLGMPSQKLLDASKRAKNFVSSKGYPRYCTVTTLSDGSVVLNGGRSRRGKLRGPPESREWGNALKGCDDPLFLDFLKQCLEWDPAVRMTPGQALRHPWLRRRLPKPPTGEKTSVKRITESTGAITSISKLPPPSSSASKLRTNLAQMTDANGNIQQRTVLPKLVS
The following applies: at 0.1 µM.

Test [7] concerns the target T1, Dual specificity tyrosine-phosphorylation-regulated kinase 2 (Homo sapiens). As to conditions: at 1 µM.
Test [8] addresses Glycogen synthase kinase-3 alpha (Homo sapiens) (UniProt P49840). The following applies: at 0.1 µM.
For test [9] the target is unchanged. As to conditions: at 1 µM.
The target in test [10] is Glycogen synthase kinase-3 beta (Homo sapiens) (UniProt P49841). As to conditions: at 0.1 µM.
Test [11] shares this target. The following applies: at 1 µM.
In test [12] the target is Homeodomain-interacting protein kinase 1 (Homo sapiens) (UniProt Q86Z02). As to conditions: at 0.1 µM.
Test [13] shares this target. As to conditions: at 1 µM.
The target of test [14] is T2, Homeodomain-interacting protein kinase 4 (Homo sapiens) (UniProt Q8NE63).
T2 sequence (whole entry): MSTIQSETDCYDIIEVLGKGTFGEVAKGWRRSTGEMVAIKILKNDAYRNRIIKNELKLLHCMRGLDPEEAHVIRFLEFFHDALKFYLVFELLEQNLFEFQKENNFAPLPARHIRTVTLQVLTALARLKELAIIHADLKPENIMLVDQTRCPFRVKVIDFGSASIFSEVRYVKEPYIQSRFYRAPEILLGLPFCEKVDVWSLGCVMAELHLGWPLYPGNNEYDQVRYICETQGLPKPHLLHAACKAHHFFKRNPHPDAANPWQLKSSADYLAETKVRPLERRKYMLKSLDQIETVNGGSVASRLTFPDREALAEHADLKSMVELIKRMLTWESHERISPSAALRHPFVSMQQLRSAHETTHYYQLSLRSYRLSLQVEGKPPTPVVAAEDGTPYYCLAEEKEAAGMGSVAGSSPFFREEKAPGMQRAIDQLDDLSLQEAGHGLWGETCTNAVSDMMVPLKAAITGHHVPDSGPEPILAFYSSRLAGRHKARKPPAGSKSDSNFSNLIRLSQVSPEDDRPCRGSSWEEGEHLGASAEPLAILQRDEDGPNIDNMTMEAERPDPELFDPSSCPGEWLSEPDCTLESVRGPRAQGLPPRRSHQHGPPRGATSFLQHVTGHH
As to conditions: at 0.1 µM.

Test [15] deals with T2, Homeodomain-interacting protein kinase 4 (Homo sapiens). The following applies: at 1 µM.
For test [16], the target named is Mitogen-activated protein kinase 9 (Homo sapiens) (UniProt P45984). As to conditions: at 0.1 µM.
For test [17] the target is unchanged. The following applies: at 1 µM.
Test [18] concerns the target Mitogen-activated protein kinase 1 (Homo sapiens) (UniProt P28482). The following applies: at 0.1 µM.
The target is the same in test [19]. As to conditions: at 1 µM.
The target in test [20] is Mitogen-activated protein kinase 3 (Homo sapiens) (UniProt P27361). As to conditions: at 0.1 µM.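 Further: each value is a mean inhibition figure.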
Sequence of Mitogen-activated protein kinase 3 (Homo sapiens) (P27361 whole entry): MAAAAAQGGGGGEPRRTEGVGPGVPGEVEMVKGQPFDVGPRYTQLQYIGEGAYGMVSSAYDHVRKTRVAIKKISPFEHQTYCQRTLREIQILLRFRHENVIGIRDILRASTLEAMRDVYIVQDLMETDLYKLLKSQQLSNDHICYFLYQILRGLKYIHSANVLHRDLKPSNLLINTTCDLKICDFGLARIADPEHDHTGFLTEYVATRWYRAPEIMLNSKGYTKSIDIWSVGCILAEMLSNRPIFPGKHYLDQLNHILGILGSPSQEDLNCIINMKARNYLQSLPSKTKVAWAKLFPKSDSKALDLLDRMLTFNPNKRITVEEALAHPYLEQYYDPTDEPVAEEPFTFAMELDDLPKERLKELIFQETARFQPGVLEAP

Sequence of Glycogen synthase kinase-3 beta (Homo sapiens) (P49841 whole entry, looked up): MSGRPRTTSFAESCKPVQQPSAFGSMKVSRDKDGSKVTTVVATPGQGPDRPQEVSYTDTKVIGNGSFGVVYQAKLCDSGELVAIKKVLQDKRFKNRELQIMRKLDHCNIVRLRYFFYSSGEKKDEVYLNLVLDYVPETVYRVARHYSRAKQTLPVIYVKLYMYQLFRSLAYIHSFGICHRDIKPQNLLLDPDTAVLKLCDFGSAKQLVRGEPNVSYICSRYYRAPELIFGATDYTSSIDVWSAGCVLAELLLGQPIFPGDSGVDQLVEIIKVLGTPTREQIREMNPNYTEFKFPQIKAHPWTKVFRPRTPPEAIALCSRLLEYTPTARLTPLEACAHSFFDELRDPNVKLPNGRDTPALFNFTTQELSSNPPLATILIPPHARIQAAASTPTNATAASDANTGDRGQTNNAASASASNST
Sequence of Dual specificity tyrosine-phosphorylation-regulated kinase 1B (Homo sapiens) (Q9Y463 whole entry, looked up): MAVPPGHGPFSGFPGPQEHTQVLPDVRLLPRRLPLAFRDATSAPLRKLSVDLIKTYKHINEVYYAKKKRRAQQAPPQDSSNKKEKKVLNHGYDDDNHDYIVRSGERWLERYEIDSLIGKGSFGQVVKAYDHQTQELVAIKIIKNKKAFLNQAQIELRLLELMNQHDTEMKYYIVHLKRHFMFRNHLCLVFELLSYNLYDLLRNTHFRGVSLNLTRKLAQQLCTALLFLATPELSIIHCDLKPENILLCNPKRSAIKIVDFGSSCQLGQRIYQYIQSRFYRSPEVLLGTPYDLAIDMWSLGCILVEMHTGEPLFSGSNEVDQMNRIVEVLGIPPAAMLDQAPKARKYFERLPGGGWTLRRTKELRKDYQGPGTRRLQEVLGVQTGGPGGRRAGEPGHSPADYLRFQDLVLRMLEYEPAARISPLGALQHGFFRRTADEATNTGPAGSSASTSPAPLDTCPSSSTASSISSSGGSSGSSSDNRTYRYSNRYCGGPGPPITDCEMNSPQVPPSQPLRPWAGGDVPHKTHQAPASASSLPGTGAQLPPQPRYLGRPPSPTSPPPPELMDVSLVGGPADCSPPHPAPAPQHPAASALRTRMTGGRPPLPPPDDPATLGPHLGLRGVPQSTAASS
Sequence of Glycogen synthase kinase-3 alpha (Homo sapiens) (P49840 2-483 limits assumed): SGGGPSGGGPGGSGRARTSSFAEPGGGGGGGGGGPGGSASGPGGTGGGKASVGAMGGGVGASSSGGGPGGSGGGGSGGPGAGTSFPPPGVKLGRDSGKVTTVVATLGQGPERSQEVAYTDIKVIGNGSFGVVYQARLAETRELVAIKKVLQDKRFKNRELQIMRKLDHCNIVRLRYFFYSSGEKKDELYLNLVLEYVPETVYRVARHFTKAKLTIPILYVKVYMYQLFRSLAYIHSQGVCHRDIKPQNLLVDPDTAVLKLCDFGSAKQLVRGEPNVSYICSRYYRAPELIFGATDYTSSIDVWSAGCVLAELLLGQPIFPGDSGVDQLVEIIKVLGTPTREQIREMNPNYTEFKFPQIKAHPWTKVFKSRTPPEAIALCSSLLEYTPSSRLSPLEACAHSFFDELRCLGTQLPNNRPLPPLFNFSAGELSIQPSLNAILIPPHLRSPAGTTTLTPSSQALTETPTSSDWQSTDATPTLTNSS
Sequence of Mitogen-activated protein kinase 1 (Homo sapiens) (P28482 whole entry): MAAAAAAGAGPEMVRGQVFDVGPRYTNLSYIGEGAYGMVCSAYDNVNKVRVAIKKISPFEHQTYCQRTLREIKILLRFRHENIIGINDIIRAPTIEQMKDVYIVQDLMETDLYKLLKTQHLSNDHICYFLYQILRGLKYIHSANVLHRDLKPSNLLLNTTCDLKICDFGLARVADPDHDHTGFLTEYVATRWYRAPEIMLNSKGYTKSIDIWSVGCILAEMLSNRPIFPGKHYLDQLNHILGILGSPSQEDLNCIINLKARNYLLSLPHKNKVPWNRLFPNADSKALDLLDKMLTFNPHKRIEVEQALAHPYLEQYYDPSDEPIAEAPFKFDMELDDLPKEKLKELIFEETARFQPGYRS
Sequence of Homeodomain-interacting protein kinase 1 (Homo sapiens) (Q86Z02 whole entry, looked up): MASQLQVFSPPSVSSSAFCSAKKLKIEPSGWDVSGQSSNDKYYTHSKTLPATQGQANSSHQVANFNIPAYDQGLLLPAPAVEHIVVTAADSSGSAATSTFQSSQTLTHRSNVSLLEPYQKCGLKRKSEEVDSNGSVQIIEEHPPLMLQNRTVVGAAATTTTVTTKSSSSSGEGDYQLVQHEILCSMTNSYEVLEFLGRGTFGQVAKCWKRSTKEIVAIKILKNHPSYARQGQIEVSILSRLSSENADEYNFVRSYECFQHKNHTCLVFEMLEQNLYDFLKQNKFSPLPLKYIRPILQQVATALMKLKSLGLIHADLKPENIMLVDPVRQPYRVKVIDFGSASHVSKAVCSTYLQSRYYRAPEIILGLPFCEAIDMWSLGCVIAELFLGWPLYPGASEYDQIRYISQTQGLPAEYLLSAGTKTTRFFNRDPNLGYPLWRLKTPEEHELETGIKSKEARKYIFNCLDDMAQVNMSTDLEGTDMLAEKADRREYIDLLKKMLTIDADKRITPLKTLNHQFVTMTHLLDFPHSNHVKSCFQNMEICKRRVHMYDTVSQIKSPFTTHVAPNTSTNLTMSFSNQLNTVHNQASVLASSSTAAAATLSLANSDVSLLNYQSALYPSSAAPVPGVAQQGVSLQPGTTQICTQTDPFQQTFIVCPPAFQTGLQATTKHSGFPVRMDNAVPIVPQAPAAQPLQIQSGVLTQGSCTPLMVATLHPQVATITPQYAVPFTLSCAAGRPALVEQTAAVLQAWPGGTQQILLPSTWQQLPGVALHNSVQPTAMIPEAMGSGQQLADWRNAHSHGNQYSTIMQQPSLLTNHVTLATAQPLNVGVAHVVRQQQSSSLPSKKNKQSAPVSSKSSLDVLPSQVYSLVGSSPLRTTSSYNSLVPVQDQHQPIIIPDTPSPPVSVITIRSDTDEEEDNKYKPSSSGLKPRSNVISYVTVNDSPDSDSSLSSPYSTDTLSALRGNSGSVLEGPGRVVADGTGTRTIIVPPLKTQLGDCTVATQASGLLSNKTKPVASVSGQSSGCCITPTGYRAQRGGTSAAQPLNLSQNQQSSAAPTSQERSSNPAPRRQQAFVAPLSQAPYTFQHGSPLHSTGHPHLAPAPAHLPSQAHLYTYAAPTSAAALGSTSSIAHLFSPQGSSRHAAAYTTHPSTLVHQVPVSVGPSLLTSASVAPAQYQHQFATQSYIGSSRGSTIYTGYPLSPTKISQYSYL
Sequence of Mitogen-activated protein kinase 9 (Homo sapiens) (P45984 whole entry, looked up): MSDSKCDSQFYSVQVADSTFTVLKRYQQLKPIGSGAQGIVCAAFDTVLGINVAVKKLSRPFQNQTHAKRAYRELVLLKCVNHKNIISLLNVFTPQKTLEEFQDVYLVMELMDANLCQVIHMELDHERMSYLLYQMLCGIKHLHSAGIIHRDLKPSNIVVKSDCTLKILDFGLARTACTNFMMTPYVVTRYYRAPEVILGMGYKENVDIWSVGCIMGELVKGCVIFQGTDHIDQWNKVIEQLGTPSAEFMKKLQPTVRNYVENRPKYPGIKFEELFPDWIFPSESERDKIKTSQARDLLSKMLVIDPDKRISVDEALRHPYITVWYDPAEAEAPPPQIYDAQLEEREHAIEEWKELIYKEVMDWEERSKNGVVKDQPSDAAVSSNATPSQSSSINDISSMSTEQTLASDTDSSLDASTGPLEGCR
Sequence of Dual specificity protein kinase CLK3 (Homo sapiens) (P49761 whole entry, looked up): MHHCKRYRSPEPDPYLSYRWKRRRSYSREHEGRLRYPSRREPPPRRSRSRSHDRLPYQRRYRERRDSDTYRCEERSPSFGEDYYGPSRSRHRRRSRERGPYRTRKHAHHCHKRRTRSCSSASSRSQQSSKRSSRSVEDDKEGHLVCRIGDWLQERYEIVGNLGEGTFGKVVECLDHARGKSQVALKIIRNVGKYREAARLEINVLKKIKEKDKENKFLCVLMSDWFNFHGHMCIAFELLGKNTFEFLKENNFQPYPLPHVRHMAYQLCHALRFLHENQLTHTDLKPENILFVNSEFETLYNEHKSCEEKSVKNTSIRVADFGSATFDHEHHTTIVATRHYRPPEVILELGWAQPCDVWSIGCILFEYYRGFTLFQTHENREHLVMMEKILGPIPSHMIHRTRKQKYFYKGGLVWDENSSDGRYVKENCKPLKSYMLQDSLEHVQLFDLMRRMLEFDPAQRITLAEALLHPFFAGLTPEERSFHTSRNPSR

Take `Cc1ccc(C(=O)NC2CC2)cc1-c1ccc2[nH]ncc2c1`: the inhibition was 0.04% in [1]; -1.4% in test [2]; 2.6% in test [3]; 1.19% in test [4]; 3.29% in [5]; -3.32% in [6]. Besides, the inhibition in test [7] is -3.69%; in [8], -1.07%; in [9], 1.83%; in test [10] it was -0.96%; in test [11], 1.14%; in test [12], -4.85%. The inhibition in test [13] is 0.04%; in test [14] it was 0.67%; in [15], 5.11%; in test [16], -0.5%; in [17], -1.51%; in test [18], -3.82%. Moreover, the inhibition in test [19] was -5.22%; in [20], -2.68%.
In the case of `COc1ccc(-c2nn3ncccc3c2-c2ccnc(Nc3cccc(C(F)(F)F)c3)n2)cc1`, the inhibition in [1] was 0.95%; in [2], 2.09%; in [3], 1.66%; in [4] it was -0.34%; in [5], 1.16%; in test [6], 1.77%. In addition, the inhibition in [7] came out at 0.78%; in test [8], 2.36%; in test [9], 2.7%; in test [10], 1.41%; in test [11], 3.78%; in test [12], 0.13%. The inhibition in [13] is -1.85%; in test [14] it was 0.75%; in test [15], 1.33%; in test [16] it was 3.29%; in test [17] it was 8.16%; in test [18], 6.52%. Also, the inhibition worked out at 5.12% in [19] and 0.87% in test [20].
Take `CN(C)c1cc2c(Nc3ccc4c(cnn4Cc4ccccc4)c3)ncnc2cn1`: the inhibition in [1] stood at 1.41%; in test [2], 2.17%; in test [3], 6.83%; in test [4], 1.02%; in [5], 3.5%; in test [6] it was 2.42%. In addition, the inhibition in test [7] was 2.63%; in [8], 1.84%; in [9], 5.95%; in test [10] it was 1.16%; in test [11], 4.25%; in test [12], -0.5%. For the same compound, the inhibition in [13] is 2.06%; in test [14] it was 0.72%; in test [15], 0.89%; in test [16], 2.84%; in test [17] it was 2.39%; in [18], 1.31%. In addition, the inhibition is 3.41% in test [19] and 0.27% in test [20].
`COc1cc(/C=N/Nc2ncnc3c2cnn3C(C)C)ccc1O`: the inhibition was found to be 31.6% in [1]; 1.4% in [2]; 8.18% in test [3]; 0.35% in [4]; 7.69% in test [5]; 1.46% in [6]. In addition, the inhibition in test [7] amounted to 5.67%; in test [8] it was 6.47%; in [9], 37.4%; in test [10], 4.9%; in test [11] it was 32.9%; in [12], 0.71%. Also, the inhibition in [13] was found to be 16.1%; in test [14], 1.74%; in test [15], 19.6%; in test [16], 2.63%; in [17], 3.44%; in test [18], 1.48%. Further, the results for the inhibition in [19] and in test [20] were 2.57% and 1.63%, respectively.
With `CCS(=O)(=O)c1ccc(OC)c(Nc2nccc(N(C)c3ccc4c(C)n[nH]c4c3)n2)c1`, the inhibition in test [1] was 2.41%; in test [2], 2.89%; in [3], 3.45%; in test [4] it was -0.67%; in test [5], -0.22%; in test [6], 2.84%. Also, the inhibition in test [7] was 2.34%; in test [8], 2.43%; in test [9] it was 3.41%; in [10] it was 1.45%; in test [11], 1.7%; in test [12], -2.02%. Further, the inhibition in test [13] was 1.03%; in [14], 0.52%; in test [15], 1.15%; in test [16] it was 3.79%; in test [17], 2.08%; in test [18], 5.51%. Moreover, the results for the inhibition in [19] and in test [20] were 5.64% and 4.15%, respectively.
With `CCn1c(-c2nonc2N)nc2c(C#CC(C)(C)O)nc(OCCNC)cc21`, the inhibition was 0.43% in test [1]; 2.71% in [2]; 2.94% in [3]; -0.33% in test [4]; -0.29% in test [5]; 5.86% in test [6]. Moreover, the inhibition was 5.26% in test [7]; 11.6% in test [8]; 49.9% in test [9]; 8.59% in test [10]; 46.8% in test [11]; -1.59% in [12]. The inhibition in test [13] is 7.86%; in test [14], 0.33%; in test [15] it was 1.92%; in test [16], 3.85%; in [17], 2.84%; in test [18], 5.46%. For the same compound, the figures for the inhibition in [19] and in test [20] were 5.18% and 3.73%, respectively.
As to `COc1cc2ncnc(Nc3ccc(C)c(O)c3)c2cc1OC`, the inhibition in test [1] was 2.38%; in [2], 5.24%; in test [3], 7.48%; in [4], 0.95%; in test [5] it was 4.18%; in test [6], 2.96%. Moreover, the inhibition in test [7] worked out at 4.5%; in test [8], 4.81%; in test [9] it was 8.57%; in [10], 4.62%; in [11], 11.2%; in [12], 2.85%. Besides, the inhibition in [13] was 2.79%; in [14], 3.31%; in [15] it was 9.35%; in [16], 4.57%; in test [17], 5.02%; in [18] it was 5.5%. Moreover, the figures for the inhibition in [19] and in test [20] were 7.98% and 4.96%, respectively.
